# CtBP-E1A inh = CtBP/E1A binding inhibition. AlphaScreen GST-E1A/His-CtBP binding, 1536-well; hits give low values. hit rate 0.49% among 340,000. AID 651724. activity change, % (no concentration beside the values); in the data active means activity change below about -65%; inconclusive means mostly about -30% to -63%
#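 AlphaScreen with 125 nM GST-E1A and 125 nM His-CtBP (5X stocks) in Tris pH 8.0, 300 mM NaCl, BSA, Tween 20, TCEP. Compounds preincubated 2 h at 37 deg C, then glutathione donor/nickel acceptor beads added for 1 h at 37 deg C in dark.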
# TDP1 inh = blocks human tyrosyl-DNA phosphodiesterase 1. AID 485290. hit rate 0.28% among 350,000. recombinant TDP1, AlphaScreen DNA substrate cleavage. Potency, µM (titrated, usually from 130 µM), hits mostly inhibitors. Q9NUW8; further: nearly all actives have a fitted effect of over 40% in size
#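 Signal: AlphaScreen proximity between streptavidin donor and anti-FITC acceptor beads on intact substrate. Reaction: Tdp1 1 nM, substrate 15 nM final, 5 min RT after 15 min compound preincubation.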
# DT40 TDP1 no CPT = qHTS for Inhibitors of human tyrosyl-DNA phosphodiesterase 1 (TDP1): qHTS in cells in absence of CPT; DT40 Tdp1-/- hTDP1 cells, no CPT, ATP luminescence, 48 h; AID 686978, 2013; Potency, µM (doses to about 46.2 µM), usual class: inhibitors; hit rate 15% among 420,000; further: nearly all actives have a fitted effect of over 55% in size
#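 Chicken DT40 Tdp1-/- cells complemented with human TDP1, screened without camptothecin (DMSO vehicle only), 400 cells/well. Compounds pin-transferred, cells incubated at 37 °C for at least 48 hr. Growth read as ATP-dependent luminescence (CellTiter-Glo, 30 min at RT).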
# IL1B secr inh = inhibitors of inflammasome signaling (IL-1 beta secretion); THP-1 LPS/ATP IL-1B secretion, AlphaLISA, 16 h; hits give low values; activity change, % at 57.5 µM; hit rate 4.7% among 360,000; AID 743279; in the data active means activity change below about -50%; inconclusive means mostly about -30% to -49%
#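 Secreted IL-1B measured by AlphaLISA bead assay after 16 h compound exposure of THP-1 cells; compounds (final up to 57.5 uM) added 1 h before LPS (250 ng/mL) and ATP (1.25 mM) stimulation; lower signal means less secretion.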
# DT40 TDP1 CPT = growth inhibition of DT40 Tdp1-/-;hTDP1 cells with camptothecin (screen for TDP1 inhibitors). chicken DT40 Tdp1-/-;hTDP1 cells + 20 nM CPT, ATP luminescence, 48 h. Potency, µM (highest dose often 46.2 µM), most hits filed as inhibitors. hit rate 12% among 420,000. AID 686979; further: nearly all actives have a fitted effect of over 55% in size
#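 Chicken DT40 Tdp1-/- cells stably complemented with human TDP1 were seeded at 400 cells/well in medium containing 20 nM camptothecin, exposed to pin-transferred compounds, and grown at 37 °C for at least 48 hr. Viability was read as ATP luminescence.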
# Six1-Eya2 inh = inhibitors of human Six1/Eya2 interaction; Q15475+O00167; AlphaScreen GST-Six1/His-Eya2 binding, biochemical; hits give low values; activity change, % (concentration not given with the values); hit rate 0.56% among 360,000; AID 651725; in the data active means activity change below about -65%; inconclusive means mostly about -30% to -63%
# Target sequence (O00167 whole entry, looked up): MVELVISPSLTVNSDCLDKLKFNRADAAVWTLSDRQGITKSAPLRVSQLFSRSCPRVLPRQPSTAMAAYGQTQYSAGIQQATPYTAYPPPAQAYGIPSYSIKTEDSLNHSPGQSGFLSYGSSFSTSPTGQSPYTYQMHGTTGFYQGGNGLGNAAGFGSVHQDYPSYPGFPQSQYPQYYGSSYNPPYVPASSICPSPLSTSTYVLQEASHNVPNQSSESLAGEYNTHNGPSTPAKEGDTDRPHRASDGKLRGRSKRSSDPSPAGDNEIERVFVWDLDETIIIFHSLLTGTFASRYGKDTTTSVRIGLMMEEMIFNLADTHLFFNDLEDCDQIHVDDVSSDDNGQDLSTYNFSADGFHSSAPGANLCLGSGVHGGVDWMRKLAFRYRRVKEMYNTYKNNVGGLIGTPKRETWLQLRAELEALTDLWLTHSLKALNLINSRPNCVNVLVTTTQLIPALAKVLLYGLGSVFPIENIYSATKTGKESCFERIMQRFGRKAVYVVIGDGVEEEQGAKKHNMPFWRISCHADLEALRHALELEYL
# Target sequence (Q15475 whole entry, looked up): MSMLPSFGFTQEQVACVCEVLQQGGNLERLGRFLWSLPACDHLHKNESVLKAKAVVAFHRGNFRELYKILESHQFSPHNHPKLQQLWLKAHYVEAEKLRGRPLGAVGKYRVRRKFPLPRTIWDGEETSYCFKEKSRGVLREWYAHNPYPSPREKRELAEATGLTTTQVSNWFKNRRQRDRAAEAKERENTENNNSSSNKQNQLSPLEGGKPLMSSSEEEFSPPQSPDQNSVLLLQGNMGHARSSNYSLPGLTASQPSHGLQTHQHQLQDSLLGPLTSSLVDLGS
#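 Compounds are tested against tagged Six1 and Eya2 proteins bridged by glutathione donor and nickel acceptor beads; after a one-hour incubation at 37 °C without light, AlphaScreen emission is recorded.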
# Numbers stand for hits; - = inactive; ? = inconclusive; . = no result given; [ ] = another dose, or the depositor's remark. The list is not random: actives were taken first. Their share in the collection is about 18%. Unless noted, the call rests on the fitted dose curve; in most records, active means well fitted curve in the direction sought with a large enough effect; inconclusive means small, poorly fitted or top-dose-only effect, or another doubt; inactive means no such curve, though single readings can be large; an effect the other way counts as inactive or inconclusive.
SMILES,CtBP-E1A inh,TDP1 inh,DT40 TDP1 no CPT,IL1B secr inh,DT40 TDP1 CPT,Six1-Eya2 inh
C=CCOc1ccc(/C=C(\C#N)C(=O)Nc2ccccn2)cc1,.,-,-,-,-,-
COc1ccc(N2CCN(Cc3cccn3-c3nnc(N4CCN(C5CCCCC5)CC4)s3)CC2)cc1,.,-,20.6µM,.,20.6µM,.
CCCOc1ccc(C(=O)N2CCCC2)cc1OC,-,-,-,-,-,-
CC(C)Sc1nc(N)nc(-c2cccs2)c1C#N,-,-,-,-,-,-
COc1ccc(NS(=O)(=O)c2ccc(S(=O)(=O)N3CCCC3)cc2)cc1Cl,-,-,?,-,-,-
COc1ccc(C(=O)NCCNC(=O)c2ccccn2)cc1,-,.,-,-,-,-
O=[N+]([O-])c1cc(-c2nc(-c3ccccc3)no2)ccc1N1CCCCC1,.,-,?,.,-,.
CCn1c(=O)cc(SCC(=O)Nc2ccc(OC)c(OC)c2)c2ccccc21,-,-,23.1µM,?,18.4µM,-
COc1ccc(Cc2nc3ccccc3n2CC(=O)N/N=C/c2ccc(C)cc2O)cc1OC,-,-,0.65µM,-,2.1µM,-
COCCN(C(=O)c1ccccc1F)c1nc(-c2ccc(OC)cc2)cs1,-,-,?,?,-,-
Cc1ccc(C(=O)OC2=C(C(=O)c3ccccc3)N(C)S(=O)(=O)c3ccccc32)cc1,.,-,?,.,?,.
CCC1CN(C(=O)Nc2cccc3c2CCCC3)c2cc(Cl)ccc2O1 (stereo not given),.,-,21µM,.,?,.
CCOC(=O)C1=C(O)/C(=C\c2cc(C)n(-c3ccccc3F)c2C)N=C1C,-,-,23µM,-,12µM,-
COc1cc2nc(C#N)nc(N)c2cc1OC,.,.,20µM,.,?,.
O=C(COC(=O)C1CC(=O)N(Cc2ccco2)C1)c1ccc(OC(=O)c2ccco2)cc1 (stereo not given),-,-,-,-,-,?
COc1ccc(C(C#N)N2N=C(C)CC2(C)C)cc1OC (stereo not given),-,-,-,-,-,-
Cc1ccc2oc(-c3ccc(NC(=O)CCC(=O)O)cc3)nc2c1,.,.,-,.,-,.
CCC(=O)Nc1ccc2c(c1)nc(CN1CCCCC1)n2C,-,-,-,-,-,-
CCOC(=O)CN1CC23C=CC(O2)C(C(=O)O)C3C1=O (stereo not given),-,-,-,-,-,-
COc1ccccc1N(C)S(=O)(=O)c1ccc(C(=O)Nc2nccs2)cc1,-,-,6.5µM,-,?,-
COc1ccc(NC(=O)c2ccc(N3C(=O)C4CC=C(Cl)CC4C3=O)cc2)cc1 (stereo not given),.,.,29.1µM,-,-,-
CCn1c(SCC(=O)Nc2ccc(C(C)=O)cc2)nc2nc3c(cc2c1=O)CCCC3,-,-,?,-55,?,-
Oc1ccccc1C(Nc1nccs1)c1ccc2cccnc2c1O (stereo not given),-93,-,2.6µM,-,3.7µM,-77
O=C(Nc1ccc2nc(-c3ccc(Br)o3)[nH]c2c1)c1ccco1,-,-,9.2µM,-,?,-
Cc1cccc(NS(=O)(=O)c2ccc(-c3cnc(C4CC4)o3)cc2)c1C,.,-,0.01µM,-,0.0073µM,-
SMILES,CtBP-E1A inh,TDP1 inh,DT40 TDP1 no CPT,IL1B secr inh,DT40 TDP1 CPT,Six1-Eya2 inh
CCOc1ccccc1NC(=O)C1CCN(S(=O)(=O)c2ccc3[nH]c4c(c3c2)CCCCC4)CC1,.,-,?,.,?,.
CN(c1ccc(OCC(=O)OCC(=O)Nc2ccc(Br)cc2)cc1)S(=O)(=O)c1cccs1,-,-,-,-,-,-
Cc1cc(C(=O)N/N=C/c2ccncc2)c2ccccc2n1,-,.,-,-,-,-
N#Cc1ccccc1OCC(=O)C1CC1,-,-,-,-,-,-
COc1cccc(NC(=O)c2cccc(C(=O)Nc3cccc(OC)c3)n2)c1,-,-,-,-,-,-
CCCCNC(=O)c1cc2c(=O)n(CC)c3ccccc3c2s1,-,.,23.1µM,-,?,-
Fc1ccc(-c2cc3nc(-c4ccccc4)cc(N4CCOCC4)n3n2)cc1,-,-,23.1µM,-,13µM,-
Cc1cc(=O)n2[nH]c(SCc3ccccc3)nc2n1,-,?,-,-,-,-
Cc1ccc(Cl)cc1-n1ncc2c(NCCC3=CCCCC3)ncnc21,.,-,?,.,16µM,.
Cc1ccc(NC(=O)C(=O)NCC(c2cccnc2)N2CCN(c3ccccc3F)CC2)cc1Cl (stereo not given),.,-,23.1µM,.,20.6µM,.
COc1ccc(NC(=O)CC(c2ccc(F)cc2)c2ccc(OC(C)C)cc2)cc1 (stereo not given),-,-,21µM,-,?,-
Cc1cc(C)cc(NC(=S)N=Nc2c(O)n(C)c3ccc(S(=O)(=O)N4CCOCC4)cc23)c1,-,-,4.61µM,-,1.16µM,-

# Bioassay records from PubChem BioAssay.
